For 21 compounds, AC50 and outcome results are on record in PubChem BioAssay (EPA / NIEHS).

Assay [1] in a line: APR_HepG2_P-H2AX_72hr: Apredica 72-hour HepG2 Assay for H2AX Phosphorylation (AID 2282916).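 Note: phospho-histone H2A.x immunostain intensity per cell marking DNA damage.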 As to conditions: imaging, actives raise or lower the signal. Put shortly: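 HepG2; cpd 0.39–200 uM ×10 conc, duplicates; 0.5% DMSO; 72 hr. Fix 3.7% formaldehyde 30 min RT, 0.5% Triton X-100 10 min. Anti-phospho-H2A.x 1:200 + Hoechst 2 ug/mL, 60 min RT; ArrayScan imaging.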
Assay [2] can be described thus: APR_HepG2_MitoMembPot_72hr: Apredica 72-hour HepG2 Assay for Mitochondrial Membrane Potential (AID 2282917). As to conditions: imaging, actives raise or lower the signal. The procedure, abridged:
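HepG2 cells dosed 72 hr with compound at 0.39–200 uM in duplicate, 0.5% v/v DMSO final. Mitochondria stained with 250 nM MitoTracker Red CMXRos for 30 min before formaldehyde fixation, imaged by high-content fluorescence; bidirectional fit versus DMSO.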

Assay [3] can be described thus: APR_HepG2_MitoticArrest_72hr: Apredica 72-hour HepG2 Assay for Mitotic Arrest (AID 2282918). As to conditions: high-content imaging, actives raise or lower the signal. Put shortly:
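Read-out is phospho-histone H3 immunofluorescence with Hoechst nuclear segmentation, imaged at 20x. Human HepG2 liver cells received ten concentrations (0.39–200 uM, final DMSO 0.5% v/v) for 72 hr before fixation. Gain or loss of signal was fitted relative to DMSO.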

A short description of assay [4]: APR_HepG2_MicrotubuleCSK_72hr: Apredica 72-hour HepG2 Assay for Microtubule CSK Stabilty (AID 2282919). The conditions noted are these: HepG2 microtubule cytoskeleton, high-content imaging, actives raise or lower the signal. The procedure, abridged: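 HepG2 cells were exposed 72 hr to compound at 0.39–200 uM in duplicate (0.5% DMSO final), then fixed and permeabilized. Alpha-tubulin immunofluorescence was imaged by high-content microscopy, with bidirectional fitting against DMSO and taxol as positive control.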

A short description of assay [5]: APR_HepG2_P-H2AX_24hr: Apredica 24-hour HepG2 Assay for H2AX Phosphorylation (AID 2282920). The conditions noted are these: high-content imaging, actives raise or lower the signal. Put shortly:
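HepG2, 24 hr, cpd 0.39–200 uM (10 conc, duplicate), DMSO 0.5% v/v final. Fix 3.7% formaldehyde, Triton X-100 permeabilize, anti-phospho-H2A.x 1:200 + Hoechst 2 ug/mL. Imaged, bidirectional fit vs DMSO.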

Assay [6] is described as follows: APR_HepG2_StressKinase_72hr: Apredica 72-hour HepG2 Assay for Stress Kinase (AID 2282921). The conditions noted are these: HepG2 stress kinase (phospho-c-Jun) imaging, actives raise or lower the signal. Put shortly: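 Dose 0.39–200 uM (10 pts, duplicate), 0.5% DMSO; 72 h; fix 3.7% formaldehyde 30 min RT; Triton permeabilize; anti-phospho-c-Jun/Cy3 + Hoechst 60 min RT; image 20x; fit gain/loss vs DMSO.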

Assay [7] is described as follows: APR_HepG2_StressKinase_24hr: Apredica 24-hour HepG2 Assay for Stress Kinase (AID 2282922). The conditions noted are these: HepG2 stress kinase (phospho-c-Jun) imaging, actives raise or lower the signal. The procedure, abridged:
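HepG2 cells exposed 24 h to 0.39–200 uM compound in duplicate (0.5% v/v DMSO final). Cells fixed in 3.7% formaldehyde, permeabilized and immunostained for phospho-c-Jun; read by high-content fluorescence imaging, fitted bidirectionally against DMSO.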

Assay [8] can be described thus: APR_HepG2_p53Act_72hr: Apredica 72-hour HepG2 Assay for p53 Activation (AID 2282923).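 Note: average cellular p53 protein immunofluorescence intensity in HepG2 cells.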 The conditions noted are these: high-content imaging, actives raise or lower the signal. The procedure, abridged: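 10-pt conc. 0.39–200 uM, duplicate, 0.5% DMSO; 72 hr exposure; 3.7% formaldehyde fix, 0.5% Triton perm; sheep anti-p53/Cy5 + Hoechst; ArrayScan 20x, 6 images/well; gain/loss fit vs DMSO.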

Assay [9] can be described thus: APR_HepG2_MitoMass_72hr: Apredica 72-hour HepG2 Assay for Mitochondrial Mass (AID 2282924).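 Note: MitoTracker Red CMXRos stain intensity per cell imaged as mitochondrial mass.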 As to conditions: high-content imaging, actives raise or lower the signal. The procedure, abridged: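 HepG2 cells dosed 72 hr at 0.39–200 uM (0.5% DMSO), in duplicate. MitoTracker Red CMXRos 250 nM loaded 30 min before formaldehyde fixation; high-content fluorescence imaging, bidirectional fit versus DMSO.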

A short description of assay [10]: APR_HepG2_NuclearSize_72hr: Apredica 72-hour HepG2 Assay for Nuclear Size (AID 2282925). The conditions noted are these: high-content imaging, actives raise or lower the signal. Put shortly:
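HepG2 cells dosed 72 h at 0.39–200 uM (10 concentrations, duplicate) in 0.5% v/v DMSO final. Fixed, Hoechst 33342-stained nuclei imaged; nuclear diameter measured by automated image analysis. Bidirectional fit versus DMSO.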

Structures are written as SMILES. Activity calls are given as the source filed them. Rule for the calls: active = hit-call score of the fitted dose curve at least 0.9, where 1 is the maximum; inactive = score below 0.9.

Take `CC(C)c1cccc(C(C)C)c1N1C(=O)c2ccc(O)cc2C1=O`: the AC50 in assay [1] is 6.16 µM (active); in [3] it was 6.04 µM (active); in assay [4], 14.8 µM (active); in assay [5], 44 µM (active); in assay [6] it was 6.1 µM (active); in [7], 8.52 µM (active). Also, the AC50 in assay [8] was 3.01 µM (active). Moreover, the compound was called inactive in [2], in [9] and in assay [10].
Consider `O=C1OC(=O)C2C3C=CC(C3)C12` (stereo not given), for which the call in [1], in assay [2], in [3], in assay [4], in [5] and in [6] was inactive. In addition, the result in [7], in assay [8], in [9] and in assay [10] was inactive.
On to `CC(C)CCO`, for which the compound was called inactive in assay [1], in [2], in assay [3], in [4], in assay [5] and in assay [6]. Further, the call in [7], in assay [8], in assay [9] and in [10] was inactive.
`CCCCC(CC)COC(=O)c1ccc(C(=O)OCC(CC)CCCC)cc1` (stereo not given): the AC50 in assay [1] was 31.5 µM (active). Also, the outcome in assay [2], in assay [3], in assay [4], in assay [5], in assay [6] and in [7] was inactive. For the same compound, the compound was called inactive in assay [8], in assay [9] and in assay [10].
Turning to `O=C(O)CCN(C1(C(=O)NO)CCCC1)S(=O)(=O)c1ccc(Oc2ccc(F)cc2)cc1`, the result in assay [1], in [2], in assay [3], in assay [4], in assay [5] and in [6] was inactive. For the same compound, the compound was classed as inactive in assay [7], in assay [8], in assay [9] and in assay [10].
For `C=CC(=C)CCC=C(C)C`, the result in [1], in assay [2], in assay [3], in assay [4], in assay [5] and in [6] was inactive. Also, the compound was classed as inactive in assay [7], in assay [8], in assay [9] and in [10].
As to `COc1ccc(-n2nc(C(F)F)cc2-c2ccc(S(C)=O)cc2)cc1` (stereo not given), the outcome in assay [1], in assay [2], in assay [3], in assay [4], in assay [5] and in assay [6] was inactive. The compound was classed as inactive in [7], in [8] and in assay [10]. In assay [9], the AC50 is 36.8 µM (active).
For `CC(C)=CCCC(C)CCO` (stereo not given), the compound was called inactive in assay [1], in [2], in [4], in assay [5], in assay [6] and in [7]. In addition, the compound was classed as inactive in [8] and in [10]. Besides, the AC50 in [3] is 0.0229 µM (active); in assay [9], 0.0391 µM (active).
As for `Cn1c(=O)c2c(ncn2C)n(C)c1=O`, the result in assay [1], in assay [2], in assay [3], in [4], in assay [5] and in assay [6] was inactive. Further, the compound was called inactive in assay [7], in [8], in assay [9] and in assay [10].
`CC(C)CCCCCCOC(=O)c1ccc(C(=O)OCCCCCCC(C)C)c(C(=O)OCCCCCCC(C)C)c1`: the call in [1], in [2], in assay [3], in assay [4], in [5] and in assay [6] was inactive. In addition, the call in assay [7], in assay [8], in [9] and in [10] was inactive.
For `CCOc1cccc(-n2cc(C(=O)N3CCN(c4cc(C(=O)O)c5ccccc5c4)CC3)nc2-c2ccc(C)cc2)c1`, the AC50 was 89.5 µM (active) in assay [1]; 77.2 µM (active) in assay [3]; 90.4 µM (active) in [5]; 60.2 µM (active) in assay [6]; 76.1 µM (active) in assay [8]. In addition, the call in [2], in [4], in assay [7], in assay [9] and in [10] was inactive.
Consider `Cn1c(=O)cc(Oc2ccc(F)cc2F)c2cnc(NCC(C)(C)O)nc21`, for which the result in assay [1], in assay [2], in assay [3], in [4], in assay [5] and in assay [6] was inactive. Moreover, the compound was called inactive in [7], in assay [8], in assay [9] and in [10].
Regarding `CC[C@H]1CC[C@H](NCc2cc3c(cc2OC)[C@H]2C[C@H]2C(=O)N3C)[C@H](c2ccccc2)N1`, the result in assay [1], in [2], in assay [3], in assay [4], in [5] and in [6] was inactive. Further, the outcome in assay [7], in assay [8], in assay [9] and in assay [10] was inactive.
With `Fc1ccccc1[C@@H](F)COC1CCC(Nc2ncnc3[nH]ncc23)CC1` (stereo not given in full), the AC50 in assay [1] is 51.3 µM (active); in [3] it was 60 µM (active); in assay [4], 81.2 µM (active); in assay [5], 74.9 µM (active); in assay [8], 55.6 µM (active). Further, the outcome in [2], in assay [6], in assay [7], in assay [9] and in assay [10] was inactive.
In the case of `Nc1ccc(Nc2ccccc2)cc1`, the AC50 in [1] was 29.9 µM (active); in [3] it was 42.1 µM (active); in [5], 17.9 µM (active); in [8], 33.3 µM (active). The result in [2], in [4], in assay [6], in [7], in [9] and in [10] was inactive.
In the case of `O=c1n(CC2CO2)c(=O)n(CC2CO2)c(=O)n1CC1CO1` (stereo not given), the AC50 was 15.2 µM (active) in [1]; 15.8 µM (active) in assay [3]; 17.8 µM (active) in [5]; 31.6 µM (active) in [7]; 5.06 µM (active) in assay [8]; 50 µM (active) in assay [9]. The compound was classed as inactive in [2], in assay [4], in [6] and in assay [10].
In the case of `CCC(C)(C)C(=O)O[C@H]1C[C@@H](C)C=C2C=C[C@H](C)[C@H](CC[C@@H]3C[C@@H](O)CC(=O)O3)[C@H]21`, the AC50 in assay [1] is 58.8 µM (active); in [3], 2.62 µM (active); in assay [5] it was 73.8 µM (active); in assay [6], 100 µM (active); in [7], 115 µM (active); in assay [8] it was 29.6 µM (active). The AC50 in [9] was 0.559 µM (active). For the same compound, the outcome in [2], in assay [4] and in [10] was inactive.
On to `CC(C)(O)c1coc(S(=O)(=O)NC(=O)Nc2c3c(cc4c2CCC4)CCC3)c1`, for which the result in [1], in assay [2], in assay [3], in assay [4], in assay [5] and in assay [6] was inactive. Besides, the result in [7], in assay [8], in [9] and in assay [10] was inactive.
On to `O=C(NS(=O)(=O)/C=C/c1ccccc1)c1ccc(F)cc1Cl`, for which the result in assay [1], in assay [2], in assay [3], in assay [4], in [5] and in assay [6] was inactive. Moreover, the compound was classed as inactive in [7], in [8], in assay [9] and in assay [10].
Consider `CCOCCOCCOCCO`, for which the call in assay [1], in assay [2], in assay [3], in [4], in [5] and in assay [6] was inactive. In addition, the compound was classed as inactive in assay [7], in assay [8], in [9] and in assay [10].
Consider `CC(C)=CCC/C(C)=C/CO`, for which the outcome in [1], in assay [2], in [3], in [4], in assay [5] and in assay [6] was inactive. The compound was classed as inactive in assay [7], in assay [9] and in assay [10]. In assay [8], the AC50 is 107 µM (active).
